Screening results from PubChem.
CYP2C19 act: increases human CYP2C19 enzyme activity. recombinant CYP2C19, luciferin-H EGE luminescence; stronger effect = higher value; 0 = fully inhibited enzyme, 1 = untreated enzyme. activation factor at 5 µM. 96,000 tested, under 10 active;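 active = activation factor of at least 2 at 5 µM in the primary screen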;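 note: 0 = wells with 2.5 mM tranylcypromine and 1 = vehicle-only wells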
Target sequence (P33261 whole entry, looked up): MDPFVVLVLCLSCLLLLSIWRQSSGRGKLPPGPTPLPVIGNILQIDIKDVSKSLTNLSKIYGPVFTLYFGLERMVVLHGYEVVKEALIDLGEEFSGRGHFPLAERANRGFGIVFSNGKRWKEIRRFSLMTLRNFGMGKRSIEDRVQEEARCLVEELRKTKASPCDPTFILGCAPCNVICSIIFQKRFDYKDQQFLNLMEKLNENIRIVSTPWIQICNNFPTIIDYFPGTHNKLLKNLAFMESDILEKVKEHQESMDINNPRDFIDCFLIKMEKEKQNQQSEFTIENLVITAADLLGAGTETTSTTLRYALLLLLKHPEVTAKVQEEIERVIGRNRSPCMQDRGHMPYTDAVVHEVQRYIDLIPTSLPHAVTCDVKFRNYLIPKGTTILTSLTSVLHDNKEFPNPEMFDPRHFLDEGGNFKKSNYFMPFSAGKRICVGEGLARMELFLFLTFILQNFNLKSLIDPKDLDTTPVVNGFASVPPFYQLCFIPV
CYP2C19 inh: inhibitors of human CYP2C19; CYP2C19 Supersomes, luciferin-H EGE luminescence, 30 min; inhibition, % at 5 µM; AID 778; P33261; 96,000 tested, 21% active;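 active = CYP2C19 inhibition above a set limit at 5 µM in the primary screen, cut at about 50% in these data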;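 note: plate controls were negative control wells for no effect and 2.5 mM tranylcypromine positive control for full effect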
PLAP act: human PLAP activation; purified PLAP enzyme, luminescent substrate read-out; stronger effect = higher value; activation fold at 20 µM; 96,000 tested, 1.2% active; AID 696; in the data active = activation fold above about 2
CYP2C9 inh: human CYP2C9 inhibition; P11712; inhibition, % at 5 µM; CYP2C9 Supersomes, luciferin-H conversion, luminescence; 96,000 tested, 20% active;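 active = blocking of liver enzyme CYP2C9 beyond about 50% at 5 µM, limit read from the data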
CYP2C9 activ: CYP2C9 (human) activation; 96,000 tested, 1.4% active; AID 1024; recombinant CYP2C9, luciferin-H conversion, luminescence; stronger effect = higher value; factor 1 = untreated enzyme, 0 = blocked; P11712; activation factor at 5 µM;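 active = activation factor of 2 or more for CYP2C9 at a 5 µM dose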;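 note: 0 = sulfaphenazole-blocked wells and 1 = vehicle-only wells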
Numbers without * were called inactive; . = no result given. Most compounds without a hit are left out; they make up all but 31% or so of the library.

SMILES	CYP2C19 act	CYP2C19 inh	PLAP act	CYP2C9 inh	CYP2C9 activ
COc1ccc(OC)c(S(=O)(=O)Nc2ccccc2C(=O)O)c1	1.1	-12.8	1.1	3.2	1
CC(C)CC(=O)N1CCN(S(=O)(=O)c2ccc(F)cc2)CC1	0.7	25.4	0.9	18.8	0.8
Clc1ccc(OCCCNCc2ccccc2)c(Br)c1	0.4	63.0*	1.5	1.6	1
O=C(Cc1coc2ccc3ccccc3c12)Nc1nccs1	0.9	11.3	0.9	38.9	0.6
CCC1S/C(=C(\C#N)C(=O)NCc2ccco2)N(c2ccc(F)cc2)C1=O (stereo not drawn)	0.7	25.4	1.1	9.7	0.9
CSc1ccc(S(=O)(=O)Nc2ccc3c4c(cccc24)CC3)cc1	0	97.7*	1	-45.2	1.5
CCOc1ccc(NC(=O)C2=C(C)C(=O)OC23CCC(C)CC3)cc1 (stereo not drawn)	0.1	89.7*	1.5	69.3*	0.3
COC(=O)C(CCSC)NC(=O)CNS(=O)(=O)c1ccc(Cl)cc1 (stereo not drawn)	0.8	20.8	1	21.5	0.8
COc1cc2nc(CN(C)Cc3nc4ccccc4c(=O)[nH]3)[nH]c(=O)c2cc1OC	1.1	-7.5	.	30.1	0.7
O=C(CN1CCOCC1)c1c[nH]c2ccccc12	0.9	11.7	0.9	9.8	0.9
COc1ccc2c(c1)CCc1c(C(=O)NCc3cccnc3)noc1-2	1.1	-8.4	1.1	5.5	0.9
O=C(OCc1nnc(-c2ccccc2)o1)c1cn(-c2ccccc2)nc1-c1ccccc1	0.5	54.9*	1.4	90.7*	0.1
Cc1nn(Cc2ccc(Cl)c(Cl)c2)c(C)c1NC(=O)c1cc(CC(C)C)on1	0.3	73.6*	1.1	82.1*	0.2
COCCCNC(=O)c1ccccc1SC	1.1	-14.9	1.2	-33.4	1.3
COc1ccc(CN(C(C)=O)c2cccc(C)c2C)cc1	0	99.1*	1.4	68.3*	0.3
COC(=O)c1cc2n3ccccc3c(C)c(-c3ccccc3)c-2c1C(=O)OC	0.5	54.0*	1.1	81.3*	0.2
COC(=O)N1CCN(c2ccc(Cl)c(Cl)c2)CC1	0.3	66.3*	1	28.3	0.7
Cc1cccc(OCCC(=O)NCC(c2ccco2)N2CCCCC2)c1 (stereo not drawn)	0.7	33.6	1.4	10.8	0.9
CC(OC(=O)c1ccc2ccccc2n1)C(=O)Nc1ccc(N2CCOCC2)cc1 (stereo not drawn)	1	4.5	0.8	12.9	0.9
Cc1nonc1NC(=O)CSc1nnc(-c2ccoc2C)n1CC(C)C	0.2	76.0*	1	14.5	0.9
CSCCC(C(=O)NCc1cccs1)N1C(=O)c2ccccc2C1=O (stereo not drawn)	0.9	7.6	1	20.9	0.8
Cn1c(SCc2ccccc2)nnc1-c1ccc2c(c1)OCO2	0.1	88.4*	1	-7.6	1.1
O=C(CSc1nnc(-c2ccncc2)n1-c1ccc(Cl)cc1)N1CCOCC1	0	98.2*	1	77.3*	0.2
CCN(CC)S(=O)(=O)c1ccc2c(c1)nc(SCC(=O)N1CCCCCC1)n2-c1ccc(OC)cc1	0.9	14.1	1.5	81.4*	0.2
CCOC(=O)c1cc(OC(=O)c2ccccc2)n(-c2ccccc2)n1	0.7	27.4	1	2.9	1
SMILES	CYP2C19 act	CYP2C19 inh	PLAP act	CYP2C9 inh	CYP2C9 activ
CSCCC(NC(=O)c1ccoc1C)C(=O)O (stereo not drawn)	1	-2.6	0.9	16.2	0.8
O=C(O/N=C/C1=C(Cl)c2ccccc2CC1)c1ccc(F)cc1	1.1	-10.1	0.8	28.1	0.7
COC(=O)c1cc(OC)c(OC)cc1NC(=S)N1CCCCC1	0.5	50.1*	1.1	6.8	0.9
CCOc1ccc(NC(=O)N(CCN(C)C)C(C)c2ccncc2)cc1 (stereo not drawn)	0.8	19.2	1	14.2	0.9
CCn1c(SCC(=O)Nc2nc(C)cs2)nnc1-c1ccoc1C	0.2	75.3*	1.2	31.0	0.7
CCn1c(COc2cccc(C)c2)nnc1SCC(=O)Nc1cccc(C(=O)O)c1	1.2	-19.1	1.4	79.1*	0.2
CS(=O)(=O)c1cc([N+](=O)[O-])c(Sc2nc3ccccc3[nH]2)c([N+](=O)[O-])c1	0.3	68.8*	1	12.2	0.9
O=C(O)c1sccc1SCc1ccc(Cl)cc1Cl	1	-3.7	0.9	53.5*	0.5
CCOP(=O)(c1ccccc1)C1(O)CCCCC1 (stereo not drawn)	1.1	-10.8	1.2	-14.3	1.1
CCN(CC)S(=O)(=O)c1ccc(S(=O)(=O)Nc2cc3c(cc2C(C)=O)OCO3)cc1	0.5	51.5*	1.1	97.3*	0
CCOc1ccc(S(=O)(=O)Nc2ccc(C(=O)N/N=C(\C)c3ccc(-n4ccnc4)cc3)cc2)cc1	0	99.3*	1.9	99.4*	0
CN(C)S(=O)(=O)c1ccc2c(c1)C(CC(=O)O)OC2=O (stereo not drawn)	1.1	-5.3	0.9	-0.7	1
COc1cccc(NC(=O)CSc2nnc(-c3cc(-c4ccccn4)nc4ccccc34)o2)c1	0.9	6.9	1.3	18.4	0.8
CCCCOC(=O)CSC1=C(C#N)C(c2ccccc2OC)C(C#N)C(=O)N1 (stereo not drawn)	0.4	63.5*	1	54.7*	0.5
O=C(NCc1ccc(C(F)(F)F)cc1)C1CC(c2c(Cl)cccc2Cl)=NO1 (stereo not drawn)	0.4	63.5*	0.9	26.5	0.7
O=C1CCCC2=C1C(c1ccc(OS(=O)(=O)c3ccc(Cl)cc3)cc1)C1=C(CCCC1=O)O2	1.1	-10.5	1.1	-17.4	1.2
O=C(CN1C(=O)CCC1=O)Nc1ccc2c3c(cccc13)CC2	1.1	-11.3	0.8	-13.8	1.1
Nc1ncnc2nc(N3CCN(C(=O)c4ccccc4)CC3)[nH]c12	0.7	30.6	0.9	20.9	0.8
CN1CCc2c(sc3c2c(=O)n(-c2ccccc2)c2nnc(SCc4ccc(Cl)cc4)n32)C1	1.1	-7.4	1.5	9.0	0.9
OC(c1ccccc1)C1CN(Cc2ccccc2)CCC1(O)c1ccccc1 (stereo not drawn)	0.3	67.2*	0.8	14.7	0.9
CCn1c(SCC(=O)c2cc(OC)ccc2OC)nnc1C(C)C	0	98.7*	1.6	40.6	0.6
CC1(C)CC(=O)C2=C(C1)Nc1ccccc1NC2c1cccnc1 (stereo not drawn)	1.1	-6.3	1	-6.0	1.1
COc1ccc(Cl)cc1NS(=O)(=O)c1cc(Cl)ccc1OC	1.1	-6.0	0.9	11.0	0.9
CCOc1ccccc1Nc1nnc(SCC(=O)N2CCCC2)s1	1	4.4	0.8	-130.5	2.3*
Cc1cc(C)n(C(=O)CCC(=O)NCc2ccccc2)n1	0.8	18.9	1.1	-38.8	1.4
Cc1csc(NC(=O)C(Cc2ccccc2)n2cccc2)n1 (stereo not drawn)	0.6	37.1	0.9	62.6*	0.4
Cc1nc2nc[nH]n2c(=O)c1CCC(C)C	0.9	9.7	1.2	24.9	0.8
